Data from PubChem BioAssay (NCATS).
Inconclusive results are not listed. Where a call stands in place of a potency, no number is given. Active and inactive are the calls of the source. Calls follow the shape of the dose curve; as a rule, active = well fitted cell-killing curve with a large enough effect; inconclusive = small, poorly fitted or top-dose-only effect, or effect the other way; inactive = flat fitted curve, though single readings scatter.
Potency is read from the fitted curve at half-maximal effect.

The compounds below were run on C33A (assay: Primary qHTS to identify gynecologic anti-cancer compounds using libraries of approved drugs and bioactive compounds (AID 1345084; also: nearly all actives have a fitted effect of over 55% in size)). Conditions: Gynecologic cancer cell panel viability, ATPlite luminescence, 48 h; series mostly up to 57.5 µM.
How it was run: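 In this quantitative HTS, cell killing is estimated from loss of ATP-dependent luciferase light. Cells see five compound concentrations over a 48 h exposure.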
For `CCC(CC)(CC(=O)Nc1cccc(/C=C/c2nc(C3CCC3)cs2)c1)C(=O)O`, the Potency was “inactive”.
In the case of `CO[C@H]1C=CO[C@@]2(C)Oc3c(C)c(O)c4c(O)c(c(/C=N/N5CCN(C)CC5)c(O)c4c3C2=O)NC(=O)/C(C)=C\C=C[C@H](C)[C@H](O)[C@@H](C)[C@@H](O)[C@@H](C)[C@H](OC(C)=O)[C@@H]1C`, the Potency is reported as “inactive”.
For `CCOc1ccccc1C(N)=O`, the Potency was “inactive”.
For `O=C1OC(CN2CCOCC2)CN1/N=C/c1ccc([N+](=O)[O-])o1` (stereo not given), the Potency was “inactive”.
In the case of `CN(C)CCOC(=O)C(c1ccccc1)C1(O)CCCC1` (stereo not given), the Potency is reported as “inactive”.
For `CC[C@H](c1ccc(O)cc1)[C@@H](CC)c1ccc(O)cc1`, the Potency was “inactive”.
For `CCCCCCCCCCCCSCCOCCO`, the Potency was “inactive”.
With `C[C@H]1[C@H]2CC[C@H]3[C@@H]4CC=C5C[C@@H](N(C)C)CC[C@]5(C)[C@H]4CC[C@]23CN1C` the Potency was “inactive”.
With `CCCCC(CC)CN1CN(CC(CC)CCCC)CC(C)(N)C1` (stereo not given) the Potency was “inactive”.
In the case of `C#C[C@]1(OC(C)=O)CC[C@H]2[C@@H]3CCC4=C/C(=N/O)CC[C@@H]4[C@H]3CC[C@@]21CC`, the Potency is reported as “inactive”.
With `CCCCc1cc2ccccc2c(OCCN(C)C)n1` the Potency was “inactive”.
With `CN(CCCN1c2ccccc2CCc2ccccc21)CC(=O)c1ccc(Cl)cc1` the Potency was “inactive”.
With `CCc1ccc(C(=O)C(C)CN2CCCCC2)cc1` (stereo not given) the Potency was “inactive”.
`O=C1C(CCS(=O)c2ccccc2)C(=O)N(c2ccccc2)N1c1ccccc1` (stereo not given) was tested, and the Potency was “inactive”.
With `O=C(Nc1ncc([N+](=O)[O-])s1)c1cccs1` the Potency was “inactive”.
In the case of `NCCNc1cccc2ccccc12`, the Potency is reported as “inactive”.
For `Cc1ccc2c(Br)cc(Br)c(O)c2n1`, the Potency was 20 µM (active).
With `CNCCCCOc1ccccc1Cc1ccccc1` the Potency was 25.1 µM (active).
In the case of `Cc1c[nH]c2ccccc12`, the Potency is reported as “inactive”.
`O=[N+]([O-])c1ccc(/C=N\O)o1` was tested, and the Potency was “inactive”.
In the case of `C/C=C/C=N/NC(=O)c1ccncc1`, the Potency is reported as “inactive”.
With `CCO[C@@H]1O[C@H](C(COCc2ccccc2)OCc2ccccc2)[C@H](OCc2ccccc2)[C@H]1O` (stereo not given in full) the Potency was “inactive”.
For `CC[C@]12CCCN3CCc4c(n(c5ccccc45)C(=O)C1)[C@@H]32`, the Potency was “inactive”.
`CCc1nn(CCCN2CCN(c3cccc(Cl)c3)CC2)c(=O)n1CCOc1ccccc1` was tested, and the Potency was “inactive”.
With `c1ccc(CC2=NCCN2)cc1` the Potency was “inactive”.
